Test results published in PubChem BioAssay (Tox21).
Inconclusive results are not listed. Active and inactive are the calls of the source. Unless noted, calls come from the whole dose curve; as a rule, active = well fitted curve in the direction sought with a large enough effect in the repeat runs; inconclusive = weak or mixed curves; inactive = no such curve, though single readings can be large; an effect the other way counts as inactive or inconclusive.

Experiments:
[1] = qHTS RealTime-Glo MT Cell Viability Assay in HEK293 cells - 0 hour (AID 1224880); note: top concentration of the series differs between compounds; nearly all actives have a fitted effect of over 45% in size
How it was run: (§1)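 Viable HEK293 cells reduce a cell-permeant prosubstrate; the product diffuses out and is consumed by NanoLuc in the medium to give light. Compounds went in after a 5 h incubation and plates were read over the treatment course.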

[2] = A CellTox Green Cytotoxicity Assay to monitor cytotoxicity in HEK293 cells - 32 hour (AID 1224881); note: nearly all actives have a fitted effect of over 40% in size
How it was run: (§2)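 Fluorescence intensity, read at 0, 8, 16, 24, 32 and 40 h of compound treatment, reflected dye binding to DNA of dead HEK293 cells; compounds (23 nL, DMSO) were added 5 h after plating cells with reagent.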

[3] = A CellTox Green Cytotoxicity Assay to monitor cytotoxicity in HepG2 cells - 0 hour (AID 1224882); note: nearly all actives have a fitted effect of over 35% in size
How it was run: (§3)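 Using 1536-well format, dye-containing HepG2 suspension was seeded, allowed 5 h at 37 C/5% CO2, dosed by pintool with compounds, positive and negative controls, and imaged for fluorescence across 40 h.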

[4] = A CellTox Green Cytotoxicity Assay to monitor cytotoxicity in HepG2 cells - 32 hour (AID 1224883); note: nearly all actives have a fitted effect of over 50% in size
How it was run: as §3

[5] = A CellTox Green Cytotoxicity Assay to monitor cytotoxicity in HEK293 cells - 8 hour (AID 1224884); note: nearly all actives have a fitted effect of over 35% in size
How it was run: as §2

[6] = qHTS RealTime-Glo MT Cell Viability Assay in HepG2 cells - 16 hour (AID 1224885); note: nearly all actives have a fitted effect of over 50% in size
How it was run: (§4)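 Tox21 10K library screened in qHTS format on HepG2 cells carrying RealTime-Glo reagents. Compounds were added after a 5 h preincubation, and the luminescent signal from continuous culture was measured repeatedly during 40 h treatment.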

[7] = qHTS RealTime-Glo MT Cell Viability Assay in HEK293 cells - 24 hour (AID 1224886); note: top concentration of the series differs between compounds; nearly all actives have a fitted effect of over 50% in size
How it was run: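 Luminescence generated by NanoLuc from substrate produced by living HEK293 cells served as the viability signal. Each value reflects the reading at its stated time point during continuous 40 h compound exposure at 37 C.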

[8] = qHTS RealTime-Glo MT Cell Viability Assay in HEK293 cells - 8 hour (AID 1224887); note: top concentration of the series differs between compounds; nearly all actives have a fitted effect of over 50% in size
How it was run: as §1

[9] = A CellTox Green Cytotoxicity Assay to monitor cytotoxicity in HEK293 cells - 16 hour (AID 1224888); note: nearly all actives have a fitted effect of over 35% in size
How it was run: as §2

[10] = qHTS RealTime-Glo MT Cell Viability Assay in HepG2 cells - 0 hour (AID 1224889); note: nearly all actives have a fitted effect of over 50% in size
How it was run: as §4

[11] = A CellTox Green Cytotoxicity Assay to monitor cytotoxicity in HepG2 cells - 8 hour (AID 1224890); note: nearly all actives have a fitted effect of over 45% in size
How it was run: as §3

[12] = qHTS assay to identify small molecule antagonists of the estrogen receptor alpha (ER-alpha) signaling pathway using the BG1 cell line in the presence of 0.1 nM 17-beta-estradiol - cell viability counter screen (AID 1259241); note: nearly all actives have a fitted effect of over 40% in size
How it was run: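 Measures cytotoxicity alongside the ER-alpha antagonist readout: VM7Luc4E2 cells, charcoal-stripped serum, 0.1 nM 17beta-estradiol final, 22 hr compound incubation at 37C, CellTiter-Fluor fluorescence.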

[13] = qHTS assay to identify small molecule antagonists of the androgen receptor (AR) signaling pathway using the MDA cell line in the presence of 0.5 nM R1881 - cell viability counter screen (AID 1259242); note: nearly all actives have a fitted effect of over 45% in size
How it was run: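 Viability of MDA-kb2 cells was multiplexed with the luciferase AR readout; after 16 hr with compounds and R1881 at 0.5 nM final, CellTiter-Fluor fluorescence was recorded.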

[14] = qHTS assay to identify small molecule phospholipidosis (PLD) inducers (AID 1259344; active = well fitted curve in the direction sought with a large enough effect; an effect the other way counts as inactive or inconclusive)
How it was run: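 HepG2 cells on collagen I, attached 4 h at 37 C, were co-treated with compound and LipidTOX Red dye for 24 h at 37 C, then fixed with paraformaldehyde plus Hoechst 33342 and imaged by high-content microscopy for phospholipid accumulation.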

[15] = qHTS assay to identify small molecule HDAC inhibitors (AID 1259364);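 note: wild-type HCT-116 cells with endogenous class I/II HDAC activity; top concentration of the series differs between compounds; nearly all actives have a fitted effect of over 45% in size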
How it was run: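 Read-out: luminescence of HDAC-Glo I/II reagent, 30 min RT, reflecting class I/II deacetylase activity in whole HCT-116 cells pre-exposed 2 h to DMSO-dissolved compounds.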

[16] = qHTS assay to identify small molecule HDAC inhibitors - cell viability counter screen (AID 1259365)
How it was run: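 Following a 2hr exposure of overnight-plated wild-type HCT-116 cells to DMSO-delivered compounds, CellTiter-Glo was added and luminescence recorded after 30min at room temperature.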

[17] = qHTS assay to identify small molecule agonists of the sonic hedgehog signaling (Shh) pathway - cell viability counter screen (AID 1259366); note: nearly all actives have a fitted effect of over 50% in size
How it was run: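 After a 4hr attachment at 37C, NIH/3T3 cells bearing an integrated Gli1-driven luciferase reporter were dosed with compounds. Treatment lasted 24hr, with the final hour including CellTiter-Fluor for a fluorescence viability measurement.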

[18] = qHTS assay to identify small molecule antagonists of the sonic hedgehog signaling (Shh) pathway - cell viability counter screen (AID 1259367); note: nearly all actives have a fitted effect of over 55% in size
How it was run: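 NIH/3T3-derived Gli1-Luc reporter cells (2,000 per well) rested 4 hr at 37 C, then received DMSO compounds plus conditioned medium. After 23 hr of treatment, CellTiter-Fluor was added for 1 hr at 37C and fluorescence read.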

[19] = target: Estrogen receptor (Homo sapiens) (UniProt P03372); test: qHTS assay to identify small molecule antagonists of the estrogen receptor alpha (ER-alpha) signaling pathway using the BG1 cell line in the presence of 0.1 nM 17-beta-estradiol (AID 1259244); note: nearly all actives have a fitted effect of over 50% in size
How it was run: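 Estradiol at 0.1 nM (final) stimulates the endogenous ER-alpha of VM7Luc4E2 cells carrying an ERE-driven luciferase; compounds are co-incubated 22 h at 37C and luciferase output quantified by luminescence.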

[20] = target: Androgen receptor (Homo sapiens) (UniProt P10275); test: qHTS assay to identify small molecule antagonists of the androgen receptor (AR) signaling pathway using the MDA cell line in the presence of 0.5 nM R1881 (AID 1259243); note: nearly all actives have a fitted effect of over 50% in size
How it was run: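 Reporter cells cultured without CO2 receive test chemicals, then 0.5 nM R1881 final; after 16 hr at 37C, ONE-Glo is added and light output recorded.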
% is set by controls: 0 for no effect and ±100 for the full control effect.

Sequence of Estrogen receptor (Homo sapiens) (P03372 whole entry, looked up): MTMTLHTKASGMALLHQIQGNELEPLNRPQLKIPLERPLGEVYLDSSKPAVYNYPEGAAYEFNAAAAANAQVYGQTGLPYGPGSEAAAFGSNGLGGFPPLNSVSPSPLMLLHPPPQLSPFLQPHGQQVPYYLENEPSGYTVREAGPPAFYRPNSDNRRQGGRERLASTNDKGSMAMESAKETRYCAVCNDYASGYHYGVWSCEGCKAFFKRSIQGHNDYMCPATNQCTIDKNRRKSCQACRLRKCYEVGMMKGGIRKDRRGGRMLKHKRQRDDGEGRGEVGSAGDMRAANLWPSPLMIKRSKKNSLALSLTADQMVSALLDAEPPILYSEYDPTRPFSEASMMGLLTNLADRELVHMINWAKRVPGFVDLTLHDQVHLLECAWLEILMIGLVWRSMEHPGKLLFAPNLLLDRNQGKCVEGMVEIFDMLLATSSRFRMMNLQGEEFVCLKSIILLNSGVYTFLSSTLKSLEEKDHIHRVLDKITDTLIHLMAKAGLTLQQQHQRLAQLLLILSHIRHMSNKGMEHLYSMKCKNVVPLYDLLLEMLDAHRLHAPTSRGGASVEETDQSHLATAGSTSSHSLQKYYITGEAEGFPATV
Sequence of Androgen receptor (Homo sapiens) (P10275 whole entry, looked up): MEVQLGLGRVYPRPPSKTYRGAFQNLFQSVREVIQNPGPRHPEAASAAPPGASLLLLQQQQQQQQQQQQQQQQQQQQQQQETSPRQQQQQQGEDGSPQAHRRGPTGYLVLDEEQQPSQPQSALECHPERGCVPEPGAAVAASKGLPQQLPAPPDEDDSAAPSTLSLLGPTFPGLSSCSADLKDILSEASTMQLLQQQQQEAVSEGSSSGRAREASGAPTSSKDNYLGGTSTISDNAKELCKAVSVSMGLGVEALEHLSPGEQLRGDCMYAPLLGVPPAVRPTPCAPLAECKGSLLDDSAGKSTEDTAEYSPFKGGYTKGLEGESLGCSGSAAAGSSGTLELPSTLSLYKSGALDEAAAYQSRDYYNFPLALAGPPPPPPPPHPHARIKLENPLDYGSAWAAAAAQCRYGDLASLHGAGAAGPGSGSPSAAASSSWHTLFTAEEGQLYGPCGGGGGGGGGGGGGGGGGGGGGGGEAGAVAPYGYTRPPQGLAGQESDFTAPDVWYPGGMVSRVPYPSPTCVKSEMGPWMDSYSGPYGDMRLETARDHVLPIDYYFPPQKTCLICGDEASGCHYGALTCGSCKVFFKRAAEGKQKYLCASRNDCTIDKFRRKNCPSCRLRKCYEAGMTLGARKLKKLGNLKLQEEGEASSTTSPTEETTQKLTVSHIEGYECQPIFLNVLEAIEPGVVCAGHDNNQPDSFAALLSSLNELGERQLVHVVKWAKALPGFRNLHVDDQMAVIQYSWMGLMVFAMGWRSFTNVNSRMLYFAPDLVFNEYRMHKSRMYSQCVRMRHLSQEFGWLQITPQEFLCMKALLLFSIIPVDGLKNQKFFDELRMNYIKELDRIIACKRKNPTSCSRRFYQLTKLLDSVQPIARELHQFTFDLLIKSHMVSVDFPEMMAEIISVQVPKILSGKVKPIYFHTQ

NC(=O)OCCCc1ccccc1
inactive: outcome [1] | Potency [2] | outcome [3] | Potency [4] | Potency [5] | Potency [6] | Potency [7] | Potency [8] | Potency [9] | outcome [10] | Potency [11] | outcome [12] | Potency [13] | Potency [14] | Potency [15] | outcome [16] | Potency [17] | Potency [18]

ClCC1CO1 (stereo unspecified)
inactive: outcome [1] | Potency [2] | outcome [3] | Potency [4] | Potency [5] | Potency [6] | Potency [7] | Potency [8] | outcome [10] | Potency [11] | outcome [12] | Potency [13] | Potency [19] | Potency [14] | Potency [15] | outcome [16] | Potency [17] | Potency [18]

CCCCOC(C)=O
inactive: outcome [1] | Potency [2] | outcome [3] | Potency [4] | Potency [5] | Potency [6] | Potency [7] | Potency [8] | Potency [9] | outcome [10] | Potency [11] | outcome [12] | Potency [13] | Potency [19] | Potency [15] | outcome [16] | Potency [17] | Potency [18]

Nc1c(Cl)c(F)nc(OCC(=O)O)c1Cl
inactive: outcome [1] | Potency [2] | outcome [3] | Potency [4] | Potency [5] | Potency [6] | Potency [7] | Potency [8] | Potency [9] | outcome [10] | Potency [11] | outcome [12] | Potency [13] | Potency [20] | Potency [15] | outcome [16] | Potency [17] | Potency [18]

[P]#[In]
inactive: outcome [1] | Potency [2] | outcome [3] | Potency [4] | Potency [5] | Potency [6] | Potency [7] | Potency [8] | Potency [9] | outcome [10] | Potency [11] | outcome [12] | Potency [13] | Potency [15] | outcome [16] | Potency [17] | Potency [18]

O=C(Cl)C(Cl)Cl
inactive: outcome [1] | Potency [2] | outcome [3] | Potency [4] | Potency [5] | Potency [6] | Potency [7] | Potency [8] | Potency [9] | outcome [10] | Potency [11] | outcome [12] | Potency [13] | Potency [19] | Potency [15] | outcome [16] | Potency [17] | Potency [18]

CCOP(=S)(OCC)Oc1ccc(Cl)cc1Cl
inactive: outcome [1] | Potency [2] | outcome [3] | Potency [4] | Potency [5] | Potency [6] | Potency [7] | Potency [8] | Potency [9] | outcome [10] | Potency [11] | outcome [12] | Potency [13] | Potency [19] | Potency [15] | outcome [16] | Potency [17] | Potency [18]

CC1NCCOC1c1ccccc1 (stereo unspecified)
inactive: outcome [1] | Potency [2] | outcome [3] | Potency [4] | Potency [5] | Potency [6] | Potency [7] | Potency [8] | Potency [9] | outcome [10] | Potency [11] | outcome [12] | Potency [13] | Potency [19] | Potency [14] | Potency [15] | outcome [16] | Potency [17] | Potency [18]

Cc1ccc2c(c1)C1CN(C)CCC1N2 (stereo unspecified)
inactive: activity change, negative = cytotoxicity [1] -0.907% [at 15.8 µM] | cytotoxicity increase [2] -4.65% [at 15.8 µM] | cytotoxicity [3] -0.534% [at 15.8 µM] | cytotoxicity increase [4] 14.3% [at 15.8 µM] | cytotoxicity increase [5] -1.28% [at 15.8 µM] | activity change, negative = cytotoxic [6] -6.11% [at 15.8 µM] | activity change, negative = cytotoxicity [7] -0.194% [at 15.8 µM] | activity change, negative = cytotoxicity [8] 1.42% [at 15.8 µM] | activity change [9] -0.0479% [at 15.8 µM, hits give high values] | activity change, negative = cytotoxicity [10] -0.0575% [at 15.8 µM] | cytotoxicity increase [11] 11.9% [at 15.8 µM] | activity change, negative = cytotoxicity [12] -3.08% [at 19 µM] | viability change, negative = cytotoxic [13] -1.32% [at 19 µM] | activity change, negative = inhibition [19] -0.7% [at 19 µM] | Potency [14] | activity change, negative = inhibition [15] -0.403% [at 19 µM] | activity change, negative = cytotoxicity [16] 1.1% [at 19 µM] | viability change, negative = cytotoxic [17] -5.79% [at 19 µM] | viability change, negative = cytotoxic [18] 5.33% [at 19 µM]

CCOC(=O)COc1ccc(Cl)cc1Cl
inactive: outcome [1] | Potency [2] | outcome [3] | Potency [4] | Potency [5] | Potency [6] | Potency [7] | Potency [8] | Potency [9] | outcome [10] | Potency [11] | outcome [12] | Potency [13] | Potency [15] | outcome [16] | Potency [17] | Potency [18]

CC(Cl)(Cl)Cl
inactive: outcome [1] | Potency [2] | outcome [3] | Potency [4] | Potency [5] | Potency [6] | Potency [7] | Potency [8] | Potency [9] | outcome [10] | Potency [11] | outcome [12] | Potency [13] | Potency [15] | outcome [16] | Potency [17] | Potency [18]

N=C(N)[Se]
inactive: outcome [1] | Potency [2] | outcome [3] | Potency [4] | Potency [5] | Potency [6] | Potency [7] | Potency [8] | Potency [9] | outcome [10] | Potency [11] | outcome [12] | Potency [13] | Potency [19] | Potency [15] | outcome [16] | Potency [17]

ClCCCCl
inactive: outcome [1] | Potency [2] | outcome [3] | Potency [4] | Potency [5] | Potency [6] | Potency [7] | Potency [8] | Potency [9] | outcome [10] | Potency [11] | outcome [12] | Potency [13] | Potency [15] | outcome [16] | Potency [17] | Potency [18]

CS(=O)(=O)c1ccc(C(=O)C2C(=O)CCCC2=O)c(Cl)c1COCC(F)(F)F
inactive: outcome [1] | Potency [2] | outcome [3] | Potency [4] | Potency [5] | Potency [6] | Potency [7] | Potency [8] | Potency [9] | outcome [10] | Potency [11] | outcome [12] | Potency [13] | Potency [19] | Potency [15] | outcome [16] | Potency [17] | Potency [18]

CCOc1cc(OP(=S)(OC)OC)nc(CC)n1
inactive: outcome [1] | Potency [2] | outcome [3] | Potency [4] | Potency [5] | Potency [6] | Potency [7] | Potency [8] | Potency [9] | outcome [10] | Potency [11] | outcome [12] | Potency [13] | Potency [15] | outcome [16] | Potency [17] | Potency [18]
